Holding throughout (experiment): NCI-60 one-dose screen, 48 h (100 = growth as untreated, 0 = no growth, -100 = all killed)
What all share (conditions): 10 µM unless noted

The subject of assay [1] is NCI-H23 lung.
Assay [2] relates to NCI-H226 lung.
Assay [3] concerns NCI-H322M lung.
Assay [4] relates to NCI-H460 lung.
For assay [5], the system named is HOP-92 NSCLC.
Assay [6] concerns NCI-H522 lung.
Assay [7] concerns A549/ATCC NSCLC.
The subject of assay [8] is 786-0 renal.
The test system of assay [9] is COLO 205 colon.
Assay [10] deals with DU-145 prostate.
Assay [11] concerns K-562 leukemia.
Assay [12] deals with MALME-3M melanoma.
The subject of assay [13] is MDA-MB-231 breast.
The subject of assay [14] is RXF 393 renal.
The test system of assay [15] is SF-268 CNS.
Assay [16] concerns SF-295 CNS.
Assay [17] has as its system SF-539 CNS.
Assay [18] has as its system UACC-257 melanoma.
Assay [19] deals with M14 melanoma.
The subject of assay [20] is HOP-62 NSCLC.

Molecules are shown by their SMILES. “And” between values parts separate entries of the source, which are not always exact repeats. Equal entries are not always repeated. Compounds without any hit were thinned out: in the full panel of roughly 83,000, 20% have a hit.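 Single-concentration screen, 48 h exposure, 96-well plates. Endpoint: percent growth. Below 10 = active.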 The source made the active and inactive calls.

As for `N/C(=N\N=C\c1ccc2c(c1)OCO2)N/N=C\c1ccc2c(c1)OCO2`, the growth in assay [1] was 109% (inactive) and 89% (inactive); in assay [2], 106% (inactive) and 108% (inactive); in assay [3], 108% (inactive) and 101% (inactive); in assay [4], 104% (inactive) and 69.4% (inactive); in [5], 99.8% (inactive); in [6], 119% (inactive) and 108% (inactive). The growth in assay [7] was 107% (inactive) and 108% (inactive); in [8] it was 103% (inactive) and 88.6% (inactive); in assay [9] it was 108% (inactive) and 94.5% (inactive); in [10], 110% (inactive) and 83.9% (inactive); in [11], 90.1% (inactive); in [12], 92.7% (inactive). The growth in [13] was 107% (inactive) and 90.4% (inactive); in [14], 110% (inactive); in assay [15] it was 101% (inactive) and 76.2% (inactive); in [16], 114% (inactive) and 121% (inactive); in assay [17] it was 109% (inactive) and 113% (inactive); in assay [18] it was 110% (inactive) and 97% (inactive). Further, the growth in [19] is 100% (inactive) and 59.7% (inactive).
In the case of `CCN(CC)CCOc1ccc2c(c1)C(=O)c1cc(OCCN(CC)CC)ccc1-2`, the growth in [1] was 79.5% (inactive) and 71.2% (inactive); in assay [2], 99.7% (inactive) and 73% (inactive); in [3], 85.8% (inactive) and 60.6% (inactive); in assay [20], 58.3% (inactive) and 38.2% (inactive); in assay [4], 46.2% (inactive) and 12.9% (inactive); in assay [5], 20% (inactive). Besides, the growth in [6] was 99.6% (inactive) and 69.6% (inactive); in [8], 63.3% (inactive) and -30.9% (active); in assay [9], 11.3% (inactive) and -4.52% (active); in [10], 74.6% (inactive) and 64.7% (inactive); in assay [11], 41.7% (inactive) and -9.47% (active); in assay [12], 98.2% (inactive) and 80.2% (inactive). The growth in assay [13] is 65.5% (inactive) and 78.5% (inactive); in [14], 71.4% (inactive); in assay [15], 75.1% (inactive) and 54.8% (inactive); in [16] it was 82.6% (inactive) and 71.5% (inactive); in [17], 50% (inactive) and 38.4% (inactive); in assay [18], 89.9% (inactive) and 88.6% (inactive). For the same compound, the growth in [19] is 91.7% (inactive) and 83.4% (inactive).
On to `Cn1c(SSc2ccc(-c3cccnc3)n2C)ccc1-c1cccnc1`, for which the growth in assay [1] is 99.8% (inactive) and 111% (inactive); in assay [2], 108% (inactive) and 105% (inactive); in assay [3], 106% (inactive) and 95.5% (inactive); in [4], 101% (inactive) and 65.9% (inactive); in assay [5] it was 79% (inactive) and 101% (inactive); in assay [6] it was 62% (inactive) and 81.9% (inactive). Also, the growth was 103% (inactive) in assay [7]; 120% (inactive) and 112% (inactive) in [8]; 116% (inactive) and 102% (inactive) in assay [9]; 115% (inactive) and 107% (inactive) in [10]; 75.9% (inactive) and 7.91% (active) in [11]; 102% (inactive) and 105% (inactive) in [12]. Moreover, the growth is 91.4% (inactive) and 110% (inactive) in [13]; 105% (inactive) and 110% (inactive) in assay [14]; 82.1% (inactive) and 93.5% (inactive) in [15]; 77.9% (inactive) and 93.7% (inactive) in assay [16]; 116% (inactive) and 122% (inactive) in assay [17]; 86.1% (inactive) and 93.8% (inactive) in assay [18]. Also, in [19], the growth was 101% (inactive) and 98.4% (inactive).
`Cc1cc(O)c(C(C)C)cc1S(=O)(=O)O` (tested in a mixture with another compound): the growth in assay [1] was 87.6% (inactive) and 13% (inactive) and 102% (inactive); in assay [2], 89% (inactive) and 43.4% (inactive) and 93.8% (inactive); in assay [3], 90.7% (inactive) and 24.7% (inactive) and 93.4% (inactive); in [4] it was 99.1% (inactive) and 1.34% (active) and 108% (inactive); in [5] it was 89.5% (inactive) and 6.59% (active) and 77.8% (inactive); in assay [6] it was 88.5% (inactive) and -20.5% (active). Further, the growth was 90.1% (inactive) and 8.67% (active) and 102% (inactive) in assay [7]; 87.2% (inactive) and 13% (inactive) and 116% (inactive) in assay [8]; 124% (inactive) and -63.7% (active) and 103% (inactive) in assay [9]; 120% (inactive) and 5.68% (active) and 115% (inactive) in assay [10]; 111% (inactive) and 3.5% (active) and 104% (inactive) in [11]; 99.7% (inactive) and 47.1% (inactive) and 93.1% (inactive) in [12]. Also, the growth in [13] was 107% (inactive) and 10.3% (inactive) and 90.1% (inactive); in assay [14] it was 97.3% (inactive) and 8.53% (active) and 118% (inactive); in assay [15], 101% (inactive) and 22% (inactive) and 109% (inactive); in [16], 101% (inactive) and 77.7% (inactive); in assay [17] it was 93.1% (inactive) and 4.98% (active) and 94.7% (inactive); in assay [18], 92.6% (inactive) and 40.4% (inactive) and 94.9% (inactive). For the same compound, the growth in assay [19] is 91.5% (inactive) and -39.1% (active) and 106% (inactive).
For `CCOC(=O)C(CNc1ccccc1)C(=O)OCC`, the growth in [1] was 100% (inactive); in assay [2], 95.2% (inactive); in [3] it was 105% (inactive); in [20] it was 90.1% (inactive); in assay [4] it was 103% (inactive); in assay [5] it was 85.6% (inactive). Besides, the growth in [8] was 100% (inactive); in assay [9], 106% (inactive); in assay [10], 109% (inactive); in assay [11], 100% (inactive); in assay [12], 115% (inactive); in assay [13] it was 103% (inactive). Moreover, the growth in assay [14] was 98.4% (inactive); in assay [15], 100% (inactive); in assay [16], 101% (inactive); in assay [17] it was 101% (inactive); in [19], 109% (inactive).
As for `COc1cc(/C=N/Nc2nc3c([nH]2)c(=O)n(C)c(=O)n3C)ccc1O`, the growth in assay [1] is 93.6% (inactive) and 111% (inactive); in assay [2], 103% (inactive) and 113% (inactive); in [3], 101% (inactive) and 105% (inactive); in assay [20], 105% (inactive) and 102% (inactive); in assay [4], 109% (inactive) and 111% (inactive); in assay [5], 102% (inactive). Also, the growth in assay [6] was 87.8% (inactive) and 95.7% (inactive); in assay [8], 95.7% (inactive) and 112% (inactive); in assay [9], 119% (inactive) and 126% (inactive); in assay [10] it was 114% (inactive); in assay [11] it was 91.4% (inactive) and 106% (inactive); in assay [12], 88.5% (inactive) and 97.9% (inactive). Besides, the growth is 96.4% (inactive) and 107% (inactive) in assay [13]; 122% (inactive) and 123% (inactive) in assay [14]; 104% (inactive) and 109% (inactive) in assay [15]; 115% (inactive) and 118% (inactive) in [16]; 89.9% (inactive) and 104% (inactive) in assay [17]; 102% (inactive) and 110% (inactive) in [18]. The growth in [19] was 102% (inactive) and 108% (inactive).
With `O=[N+]([O-])c1ccc(N/N=C\c2cc(Br)ccc2O)nc1`, the growth was 20.7% (inactive) and 14.2% (inactive) in [1]; 91.4% (inactive) and 55.4% (inactive) in assay [2]; 24.2% (inactive) and 8.6% (active) in assay [3]; 12.2% (inactive) and 34.9% (inactive) in assay [20]; 2.22% (active) and 0.392% (active) in assay [4]; 37.9% (inactive) in [5]. Also, the growth is 6.57% (active) and 7.63% (active) in assay [6]; 25.6% (inactive) and 35% (inactive) in assay [8]; 22.9% (inactive) and 43.4% (inactive) in assay [9]; 31.8% (inactive) and 24.4% (inactive) in assay [10]; 20.6% (inactive) and -3.71% (active) in [11]; 16.6% (inactive) in assay [12]. For the same compound, the growth is 11% (inactive) and 24.3% (inactive) in assay [13]; 44.2% (inactive) and 48.2% (inactive) in assay [14]; 22.3% (inactive) and 19.7% (inactive) in assay [15]; 6.95% (active) and 7.63% (active) in assay [16]; 8.15% (active) and 9.56% (active) in [17]; 9.18% (active) and -3.76% (active) in assay [18]. The growth in assay [19] was 2.25% (active) and 13.7% (inactive).
As for `CCCCCCCCCCCCOc1ccccc1C=O`, the growth in assay [1] was 100% (inactive); in assay [2] it was 95.4% (inactive); in assay [3], 114% (inactive); in assay [20], 85.3% (inactive); in [4], 102% (inactive); in assay [6], 91.3% (inactive). The growth in assay [7] is 93.3% (inactive); in assay [8], 109% (inactive); in assay [9] it was 109% (inactive); in assay [10], 111% (inactive); in assay [11] it was 83.7% (inactive); in assay [13] it was 102% (inactive). The growth is 110% (inactive) in assay [14]; 97.5% (inactive) in [15]; 99% (inactive) in assay [16]; 102% (inactive) in assay [17]; 96.8% (inactive) in assay [18]; 101% (inactive) in assay [19].
`CN1C(=O)C(N=Nc2ccc([N+](=O)[O-])cc2)SC1=S` (stereo not drawn): the growth in assay [1] was 64.1% (inactive) and 43.7% (inactive); in assay [2], 80.9% (inactive) and 70.3% (inactive); in assay [3] it was 62.2% (inactive) and 71.8% (inactive); in assay [4] it was 37.7% (inactive) and 45.3% (inactive); in [5], 61.2% (inactive) and 62.9% (inactive); in assay [6], 52.9% (inactive) and 68.1% (inactive). The growth is 71% (inactive) and 76.3% (inactive) in assay [7]; 70.2% (inactive) and 75.1% (inactive) in [8]; 67% (inactive) and 74.4% (inactive) in assay [9]; 90.7% (inactive) and 89.2% (inactive) in [10]; 43.1% (inactive) in [11]; 80.1% (inactive) and 99.9% (inactive) in [12]. Also, the growth in [13] is 76.7% (inactive) and 87% (inactive); in [14], 80% (inactive) and 94.2% (inactive); in assay [15], 65.2% (inactive) and 67.6% (inactive); in [16] it was 185% (inactive) and 46.3% (inactive); in [17], 67.2% (inactive) and 68.2% (inactive); in assay [18], 76.3% (inactive) and 84.2% (inactive). The growth in assay [19] is 59.6% (inactive) and 59.5% (inactive).
